# Assay results reported in ChEMBL document CHEMBL2218924, “A broad activity screen in support of a chemogenomic map for kinase signalling research and drug discovery” (Biochem J, 2013).
# Assays:
# [1] = target: T1, Serine/threonine-protein kinase 17A (Homo sapiens) (UniProt Q9UEE5); settings: at 10 µM
# T1 sequence (whole entry): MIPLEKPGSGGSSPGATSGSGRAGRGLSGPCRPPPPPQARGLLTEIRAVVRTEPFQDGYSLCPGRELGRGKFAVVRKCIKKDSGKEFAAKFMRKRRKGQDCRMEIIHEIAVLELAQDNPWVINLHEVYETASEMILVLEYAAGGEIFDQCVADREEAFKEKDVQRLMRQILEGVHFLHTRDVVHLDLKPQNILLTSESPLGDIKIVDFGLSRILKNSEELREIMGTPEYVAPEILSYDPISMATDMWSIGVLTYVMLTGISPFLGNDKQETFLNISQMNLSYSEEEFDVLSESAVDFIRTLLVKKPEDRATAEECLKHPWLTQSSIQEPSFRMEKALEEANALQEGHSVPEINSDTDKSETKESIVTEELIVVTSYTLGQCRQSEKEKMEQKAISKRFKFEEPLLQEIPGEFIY
# [2] = target: T2, Dual specificity tyrosine-phosphorylation-regulated kinase 2 (Homo sapiens) (UniProt Q92630); settings: at 1 µM
# T2 sequence (whole entry): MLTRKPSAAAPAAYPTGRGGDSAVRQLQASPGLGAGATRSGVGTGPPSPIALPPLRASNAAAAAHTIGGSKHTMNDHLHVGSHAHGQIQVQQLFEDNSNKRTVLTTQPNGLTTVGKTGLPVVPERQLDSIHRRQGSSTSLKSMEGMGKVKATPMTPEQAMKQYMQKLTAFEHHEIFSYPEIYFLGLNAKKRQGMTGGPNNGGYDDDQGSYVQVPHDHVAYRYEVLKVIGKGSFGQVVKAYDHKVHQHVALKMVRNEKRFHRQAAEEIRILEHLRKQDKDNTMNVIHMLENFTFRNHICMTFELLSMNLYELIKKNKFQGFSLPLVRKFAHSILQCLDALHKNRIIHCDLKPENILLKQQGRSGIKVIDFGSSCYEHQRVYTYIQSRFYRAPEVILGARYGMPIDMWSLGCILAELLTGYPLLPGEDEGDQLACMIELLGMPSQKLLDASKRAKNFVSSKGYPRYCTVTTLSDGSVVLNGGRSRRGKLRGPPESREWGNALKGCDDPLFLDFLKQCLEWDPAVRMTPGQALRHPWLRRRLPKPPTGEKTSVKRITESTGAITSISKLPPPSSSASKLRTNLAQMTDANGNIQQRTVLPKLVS
# [3] = target: T2, Dual specificity tyrosine-phosphorylation-regulated kinase 2 (Homo sapiens); settings: at 10 µM
# [4] = target: T3, Ephrin type-A receptor 1 (Homo sapiens) (UniProt P21709); settings: at 1 µM
# T3 sequence (whole entry): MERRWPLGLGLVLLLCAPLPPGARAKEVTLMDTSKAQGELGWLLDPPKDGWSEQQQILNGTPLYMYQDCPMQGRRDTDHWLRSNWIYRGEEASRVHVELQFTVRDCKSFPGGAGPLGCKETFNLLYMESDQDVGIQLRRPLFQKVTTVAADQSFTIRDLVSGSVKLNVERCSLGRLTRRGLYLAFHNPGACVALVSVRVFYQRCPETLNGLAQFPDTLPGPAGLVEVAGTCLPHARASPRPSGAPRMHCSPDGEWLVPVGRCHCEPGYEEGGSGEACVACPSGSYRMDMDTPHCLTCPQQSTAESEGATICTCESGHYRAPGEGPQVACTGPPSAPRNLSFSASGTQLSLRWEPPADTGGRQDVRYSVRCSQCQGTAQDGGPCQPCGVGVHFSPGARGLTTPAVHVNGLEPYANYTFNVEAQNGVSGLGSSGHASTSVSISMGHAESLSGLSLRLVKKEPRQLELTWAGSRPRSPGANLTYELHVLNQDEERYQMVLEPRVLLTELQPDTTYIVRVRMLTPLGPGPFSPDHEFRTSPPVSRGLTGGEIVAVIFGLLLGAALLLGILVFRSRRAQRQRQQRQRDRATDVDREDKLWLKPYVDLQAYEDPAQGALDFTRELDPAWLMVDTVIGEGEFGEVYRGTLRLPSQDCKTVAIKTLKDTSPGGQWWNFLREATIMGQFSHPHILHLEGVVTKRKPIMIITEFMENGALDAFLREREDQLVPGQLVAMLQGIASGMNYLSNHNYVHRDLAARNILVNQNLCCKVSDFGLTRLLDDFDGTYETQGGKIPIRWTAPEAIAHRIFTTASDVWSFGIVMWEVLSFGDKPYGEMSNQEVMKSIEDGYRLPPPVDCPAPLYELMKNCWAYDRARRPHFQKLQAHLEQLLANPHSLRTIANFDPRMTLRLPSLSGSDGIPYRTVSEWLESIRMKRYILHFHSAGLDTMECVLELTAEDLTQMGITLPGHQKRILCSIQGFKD
# [5] = target: T3, Ephrin type-A receptor 1 (Homo sapiens); settings: at 10 µM
# [6] = target: Ephrin type-A receptor 2 (Homo sapiens) (UniProt P29317); settings: at 1 µM
# [7] = target: Ephrin type-A receptor 2 (Homo sapiens) (UniProt P29317); settings: at 10 µM
# [8] = target: T4, Ephrin type-A receptor 3 (Homo sapiens) (UniProt P29320); settings: at 1 µM
# T4 sequence (whole entry): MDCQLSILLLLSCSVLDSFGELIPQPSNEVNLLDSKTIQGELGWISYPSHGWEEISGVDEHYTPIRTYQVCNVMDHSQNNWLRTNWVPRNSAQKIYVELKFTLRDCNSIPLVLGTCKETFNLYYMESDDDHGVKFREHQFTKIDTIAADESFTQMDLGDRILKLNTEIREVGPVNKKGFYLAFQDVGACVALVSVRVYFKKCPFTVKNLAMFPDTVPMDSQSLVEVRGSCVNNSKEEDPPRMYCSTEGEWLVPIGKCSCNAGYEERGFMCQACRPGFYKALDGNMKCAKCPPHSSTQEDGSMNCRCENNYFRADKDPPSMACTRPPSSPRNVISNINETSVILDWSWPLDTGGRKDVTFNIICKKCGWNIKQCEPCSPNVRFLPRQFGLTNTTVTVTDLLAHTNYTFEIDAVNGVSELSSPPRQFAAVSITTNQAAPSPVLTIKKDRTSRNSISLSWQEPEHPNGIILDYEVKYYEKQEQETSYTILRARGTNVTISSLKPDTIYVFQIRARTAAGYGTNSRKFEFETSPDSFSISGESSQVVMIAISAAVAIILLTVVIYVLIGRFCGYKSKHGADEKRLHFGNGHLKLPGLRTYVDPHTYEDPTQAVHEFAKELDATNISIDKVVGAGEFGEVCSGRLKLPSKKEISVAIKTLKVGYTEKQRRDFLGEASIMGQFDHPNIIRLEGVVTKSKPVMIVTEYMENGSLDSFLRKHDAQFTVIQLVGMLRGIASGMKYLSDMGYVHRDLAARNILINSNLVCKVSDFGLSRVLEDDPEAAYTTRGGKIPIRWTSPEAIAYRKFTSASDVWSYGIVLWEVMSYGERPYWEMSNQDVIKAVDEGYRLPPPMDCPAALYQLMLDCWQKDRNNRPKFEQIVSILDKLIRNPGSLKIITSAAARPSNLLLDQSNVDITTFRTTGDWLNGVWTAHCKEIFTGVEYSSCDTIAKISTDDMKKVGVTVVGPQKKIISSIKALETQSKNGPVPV
# [9] = target: T4, Ephrin type-A receptor 3 (Homo sapiens); settings: at 10 µM
# [10] = target: Ephrin type-A receptor 4 (Homo sapiens) (UniProt P54764); settings: at 1 µM
# [11] = target: Ephrin type-A receptor 4 (Homo sapiens) (UniProt P54764); settings: at 10 µM
# [12] = target: Ephrin type-A receptor 5 (Homo sapiens) (UniProt P54756); settings: at 1 µM
# [13] = target: Ephrin type-A receptor 5 (Homo sapiens) (UniProt P54756); settings: at 10 µM
# [14] = target: Ephrin type-A receptor 7 (Homo sapiens) (UniProt Q15375); settings: at 1 µM
# [15] = target: Ephrin type-A receptor 7 (Homo sapiens) (UniProt Q15375); settings: at 10 µM
# [16] = target: T5, Ephrin type-A receptor 8 (Homo sapiens) (UniProt P29322); settings: at 1 µM
# T5 sequence (whole entry): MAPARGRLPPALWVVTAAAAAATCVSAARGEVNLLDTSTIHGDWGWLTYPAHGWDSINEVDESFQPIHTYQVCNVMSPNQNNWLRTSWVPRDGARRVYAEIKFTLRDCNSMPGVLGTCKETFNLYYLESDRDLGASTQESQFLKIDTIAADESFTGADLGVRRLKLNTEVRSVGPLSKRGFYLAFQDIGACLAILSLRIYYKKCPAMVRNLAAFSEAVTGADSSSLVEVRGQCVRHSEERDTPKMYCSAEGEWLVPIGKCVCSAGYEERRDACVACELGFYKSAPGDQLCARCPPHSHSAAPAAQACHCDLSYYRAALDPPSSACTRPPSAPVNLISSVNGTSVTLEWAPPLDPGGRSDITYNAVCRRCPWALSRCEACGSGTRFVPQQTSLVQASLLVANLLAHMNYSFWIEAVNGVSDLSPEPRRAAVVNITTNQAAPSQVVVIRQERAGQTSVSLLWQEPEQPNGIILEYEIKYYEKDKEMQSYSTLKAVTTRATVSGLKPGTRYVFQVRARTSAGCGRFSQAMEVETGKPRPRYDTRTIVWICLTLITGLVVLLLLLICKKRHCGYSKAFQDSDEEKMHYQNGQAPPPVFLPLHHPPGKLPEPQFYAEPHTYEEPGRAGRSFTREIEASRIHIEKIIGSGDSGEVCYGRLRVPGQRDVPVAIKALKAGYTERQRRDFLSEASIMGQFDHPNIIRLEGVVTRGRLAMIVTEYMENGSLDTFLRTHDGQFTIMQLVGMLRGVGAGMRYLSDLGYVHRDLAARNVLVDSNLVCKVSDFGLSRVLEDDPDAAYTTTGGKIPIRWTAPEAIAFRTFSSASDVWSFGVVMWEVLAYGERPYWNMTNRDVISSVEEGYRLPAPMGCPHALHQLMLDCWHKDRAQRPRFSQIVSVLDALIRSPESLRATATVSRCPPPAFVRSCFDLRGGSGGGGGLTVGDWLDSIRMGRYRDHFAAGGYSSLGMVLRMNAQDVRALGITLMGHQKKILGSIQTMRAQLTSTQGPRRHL
# [17] = target: T5, Ephrin type-A receptor 8 (Homo sapiens); settings: at 10 µM
# [18] = target: T6, Ephrin type-B receptor 1 (Homo sapiens) (UniProt P54762); settings: at 1 µM
# T6 sequence (whole entry): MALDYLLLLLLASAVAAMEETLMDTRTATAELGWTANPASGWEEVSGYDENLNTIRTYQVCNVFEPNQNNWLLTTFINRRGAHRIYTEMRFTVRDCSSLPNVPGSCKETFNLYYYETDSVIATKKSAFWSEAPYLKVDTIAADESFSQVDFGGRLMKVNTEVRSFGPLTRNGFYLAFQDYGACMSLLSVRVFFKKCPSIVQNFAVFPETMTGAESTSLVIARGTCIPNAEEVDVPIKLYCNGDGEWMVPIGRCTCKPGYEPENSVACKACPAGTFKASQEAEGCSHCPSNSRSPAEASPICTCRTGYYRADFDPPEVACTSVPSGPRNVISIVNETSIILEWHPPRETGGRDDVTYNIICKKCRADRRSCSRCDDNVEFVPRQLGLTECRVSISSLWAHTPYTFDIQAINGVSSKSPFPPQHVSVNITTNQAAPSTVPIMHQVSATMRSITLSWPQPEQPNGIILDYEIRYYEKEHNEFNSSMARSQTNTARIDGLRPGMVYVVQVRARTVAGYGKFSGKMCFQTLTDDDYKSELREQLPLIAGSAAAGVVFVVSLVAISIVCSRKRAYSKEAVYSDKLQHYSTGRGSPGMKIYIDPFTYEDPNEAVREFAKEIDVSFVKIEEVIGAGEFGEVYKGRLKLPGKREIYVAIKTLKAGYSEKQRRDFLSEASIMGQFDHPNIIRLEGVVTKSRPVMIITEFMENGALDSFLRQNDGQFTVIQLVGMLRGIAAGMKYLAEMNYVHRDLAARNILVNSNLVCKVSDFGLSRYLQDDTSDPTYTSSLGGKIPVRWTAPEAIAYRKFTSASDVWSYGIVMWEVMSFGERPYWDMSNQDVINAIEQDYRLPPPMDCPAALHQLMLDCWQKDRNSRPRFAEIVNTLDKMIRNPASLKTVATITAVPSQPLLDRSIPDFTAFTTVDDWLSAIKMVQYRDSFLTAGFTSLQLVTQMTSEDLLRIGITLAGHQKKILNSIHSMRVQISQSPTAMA
# [19] = target: Epidermal growth factor receptor (Homo sapiens) (UniProt P00533); settings: at 1 µM
# [20] = target: Epidermal growth factor receptor (Homo sapiens) (UniProt P00533); settings: at 10 µM
# Sequence of Ephrin type-A receptor 5 (Homo sapiens) (P54756 whole entry): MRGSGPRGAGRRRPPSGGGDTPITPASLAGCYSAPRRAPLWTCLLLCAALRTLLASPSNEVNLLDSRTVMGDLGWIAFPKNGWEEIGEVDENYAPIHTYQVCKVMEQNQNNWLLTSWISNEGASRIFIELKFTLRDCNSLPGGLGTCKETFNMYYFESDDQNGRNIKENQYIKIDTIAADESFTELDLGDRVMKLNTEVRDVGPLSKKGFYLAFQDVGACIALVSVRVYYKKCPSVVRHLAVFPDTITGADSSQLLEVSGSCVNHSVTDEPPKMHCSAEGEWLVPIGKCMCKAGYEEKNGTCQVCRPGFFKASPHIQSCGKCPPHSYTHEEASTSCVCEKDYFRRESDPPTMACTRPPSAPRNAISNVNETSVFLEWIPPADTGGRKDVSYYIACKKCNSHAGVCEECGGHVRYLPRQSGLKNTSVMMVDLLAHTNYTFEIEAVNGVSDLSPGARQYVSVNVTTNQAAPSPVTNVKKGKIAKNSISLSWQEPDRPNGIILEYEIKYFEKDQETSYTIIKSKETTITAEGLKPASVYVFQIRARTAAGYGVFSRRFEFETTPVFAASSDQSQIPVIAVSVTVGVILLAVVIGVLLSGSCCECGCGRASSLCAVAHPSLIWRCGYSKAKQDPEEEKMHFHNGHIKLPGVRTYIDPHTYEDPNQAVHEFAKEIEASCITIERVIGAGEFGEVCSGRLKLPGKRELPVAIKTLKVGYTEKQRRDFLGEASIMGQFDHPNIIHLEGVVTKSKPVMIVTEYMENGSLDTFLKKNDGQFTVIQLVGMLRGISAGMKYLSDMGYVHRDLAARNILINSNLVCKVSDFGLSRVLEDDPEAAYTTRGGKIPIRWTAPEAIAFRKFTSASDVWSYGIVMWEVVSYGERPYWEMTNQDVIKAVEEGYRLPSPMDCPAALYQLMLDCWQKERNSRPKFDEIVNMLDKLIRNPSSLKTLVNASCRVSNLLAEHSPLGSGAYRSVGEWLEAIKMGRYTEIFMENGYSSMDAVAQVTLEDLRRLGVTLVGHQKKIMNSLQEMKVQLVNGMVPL
# Sequence of Ephrin type-A receptor 7 (Homo sapiens) (Q15375 28-998 limits assumed): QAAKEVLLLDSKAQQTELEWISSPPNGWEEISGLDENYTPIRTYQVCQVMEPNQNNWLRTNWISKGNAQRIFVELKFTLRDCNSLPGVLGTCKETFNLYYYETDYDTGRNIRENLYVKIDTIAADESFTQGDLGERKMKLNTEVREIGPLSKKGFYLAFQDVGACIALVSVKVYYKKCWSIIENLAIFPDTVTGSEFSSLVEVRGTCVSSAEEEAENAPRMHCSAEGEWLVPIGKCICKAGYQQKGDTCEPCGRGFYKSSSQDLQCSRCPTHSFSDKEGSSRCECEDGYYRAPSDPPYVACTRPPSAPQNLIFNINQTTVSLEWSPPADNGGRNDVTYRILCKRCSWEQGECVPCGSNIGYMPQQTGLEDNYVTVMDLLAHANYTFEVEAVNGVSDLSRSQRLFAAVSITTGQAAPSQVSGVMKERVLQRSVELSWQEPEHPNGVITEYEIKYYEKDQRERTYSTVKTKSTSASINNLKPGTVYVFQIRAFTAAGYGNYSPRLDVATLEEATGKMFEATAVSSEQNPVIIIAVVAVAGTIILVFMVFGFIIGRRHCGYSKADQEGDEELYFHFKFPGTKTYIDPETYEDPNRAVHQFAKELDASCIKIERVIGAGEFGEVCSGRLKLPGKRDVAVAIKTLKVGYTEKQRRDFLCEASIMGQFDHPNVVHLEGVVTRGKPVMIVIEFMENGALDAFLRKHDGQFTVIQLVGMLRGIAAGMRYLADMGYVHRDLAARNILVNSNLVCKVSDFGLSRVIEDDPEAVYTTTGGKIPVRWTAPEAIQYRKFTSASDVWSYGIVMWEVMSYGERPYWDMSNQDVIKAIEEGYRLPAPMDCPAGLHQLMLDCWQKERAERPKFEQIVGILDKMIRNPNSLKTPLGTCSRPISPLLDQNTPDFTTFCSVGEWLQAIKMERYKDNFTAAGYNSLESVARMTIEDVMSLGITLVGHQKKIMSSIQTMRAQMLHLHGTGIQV
# Sequence of Ephrin type-A receptor 4 (Homo sapiens) (P54764 whole entry): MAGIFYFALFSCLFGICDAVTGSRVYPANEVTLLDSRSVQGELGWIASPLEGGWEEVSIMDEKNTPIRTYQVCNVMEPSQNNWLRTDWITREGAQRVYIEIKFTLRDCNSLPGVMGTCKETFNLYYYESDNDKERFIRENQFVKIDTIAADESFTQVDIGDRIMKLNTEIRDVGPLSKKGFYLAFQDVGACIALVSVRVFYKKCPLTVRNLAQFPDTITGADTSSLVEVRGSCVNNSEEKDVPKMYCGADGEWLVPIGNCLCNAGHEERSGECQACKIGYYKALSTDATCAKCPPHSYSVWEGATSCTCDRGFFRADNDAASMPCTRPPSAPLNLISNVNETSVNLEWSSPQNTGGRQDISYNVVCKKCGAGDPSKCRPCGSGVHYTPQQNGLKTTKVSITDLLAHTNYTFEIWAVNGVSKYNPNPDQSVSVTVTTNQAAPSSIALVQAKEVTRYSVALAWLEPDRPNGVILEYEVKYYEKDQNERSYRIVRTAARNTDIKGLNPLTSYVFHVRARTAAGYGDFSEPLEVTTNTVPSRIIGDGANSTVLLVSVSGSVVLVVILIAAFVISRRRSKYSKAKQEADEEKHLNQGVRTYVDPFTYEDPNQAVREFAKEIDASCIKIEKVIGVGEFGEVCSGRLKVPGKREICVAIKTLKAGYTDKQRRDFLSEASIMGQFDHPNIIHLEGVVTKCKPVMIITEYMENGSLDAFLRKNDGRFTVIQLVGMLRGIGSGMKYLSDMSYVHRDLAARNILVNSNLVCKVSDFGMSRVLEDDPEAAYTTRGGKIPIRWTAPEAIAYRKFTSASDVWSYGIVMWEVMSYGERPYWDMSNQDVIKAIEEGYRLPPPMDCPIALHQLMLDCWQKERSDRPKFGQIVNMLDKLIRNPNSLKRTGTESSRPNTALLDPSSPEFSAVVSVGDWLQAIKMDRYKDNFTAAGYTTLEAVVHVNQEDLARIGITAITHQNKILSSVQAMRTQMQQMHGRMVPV
# Sequence of Ephrin type-A receptor 2 (Homo sapiens) (P29317 whole entry): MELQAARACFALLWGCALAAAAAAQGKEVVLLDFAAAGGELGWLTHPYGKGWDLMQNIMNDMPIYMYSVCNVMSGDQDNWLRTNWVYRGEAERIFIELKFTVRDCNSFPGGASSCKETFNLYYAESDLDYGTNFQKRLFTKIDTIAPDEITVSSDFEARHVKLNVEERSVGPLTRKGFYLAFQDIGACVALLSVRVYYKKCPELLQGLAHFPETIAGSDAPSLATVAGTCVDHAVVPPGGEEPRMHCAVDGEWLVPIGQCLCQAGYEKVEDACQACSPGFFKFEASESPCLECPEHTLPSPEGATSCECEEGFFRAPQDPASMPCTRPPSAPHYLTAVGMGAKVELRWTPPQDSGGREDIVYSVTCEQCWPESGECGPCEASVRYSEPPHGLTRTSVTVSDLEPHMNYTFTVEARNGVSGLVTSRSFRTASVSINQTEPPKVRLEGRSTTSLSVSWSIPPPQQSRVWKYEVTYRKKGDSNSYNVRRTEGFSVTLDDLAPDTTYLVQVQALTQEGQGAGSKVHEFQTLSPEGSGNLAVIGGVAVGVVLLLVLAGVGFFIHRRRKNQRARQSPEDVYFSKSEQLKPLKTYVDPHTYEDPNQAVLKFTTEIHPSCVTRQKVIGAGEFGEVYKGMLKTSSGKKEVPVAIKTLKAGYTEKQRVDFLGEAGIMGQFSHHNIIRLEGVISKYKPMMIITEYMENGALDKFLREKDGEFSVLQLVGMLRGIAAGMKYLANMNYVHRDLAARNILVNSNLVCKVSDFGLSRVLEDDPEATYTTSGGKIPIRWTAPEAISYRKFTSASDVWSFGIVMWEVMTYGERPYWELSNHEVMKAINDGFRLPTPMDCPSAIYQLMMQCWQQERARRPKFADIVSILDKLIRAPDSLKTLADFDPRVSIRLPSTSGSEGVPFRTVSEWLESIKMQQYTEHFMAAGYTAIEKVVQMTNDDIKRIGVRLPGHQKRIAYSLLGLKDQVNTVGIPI
SMILES,residual activity [1],residual activity [2],residual activity [3],residual activity [4],residual activity [5],residual activity [6],residual activity [7],residual activity [8],residual activity [9],residual activity [10],residual activity [11],residual activity [12],residual activity [13],residual activity [14],residual activity [15],residual activity [16],residual activity [17],residual activity [18],residual activity [19],residual activity [20]
Cn1cnc2cc3c(Nc4cccc(Br)c4)ncnc3cc21,28%,98%,79%,60%,49%,89%,62%,90%,30%,106%,88%,82%,40%,77%,39%,86%,63%,70%,,
CC(C)n1cnc2c(NCc3ccccc3)nc(NCCCO)nc21,134%,99%,89%,99%,91%,102%,112%,101%,101%,109%,104%,96%,84%,84%,78%,97%,94%,93%,-1%,-2%
O=C(O)c1ccc2c3c1cccc3c(=O)n1c3ccccc3nc21,13%,54%,11%,103%,89%,88%,102%,103%,91%,106%,104%,102%,100%,104%,88%,103%,93%,107%,,
